Where “and” joins values, the source holds several entries; their conditions need not be identical. Equal values may be shown once. Results filed as inconclusive are left out. Entries that show only a call come without a potency. Calls of active or inactive are those of the source. Unless noted, the call rests on the fitted dose curve; in most records, active means well fitted curve in the direction sought with a large enough effect; inconclusive means small, poorly fitted or top-dose-only effect, or another doubt; inactive means no such curve, though single readings can be large; an effect the other way counts as inactive or inconclusive.
biological target: Cytochrome P450 2C9 (Homo sapiens) (UniProt P11712); experiment: Cytochrome P450 family 2 subfamily C member 9 (CYP2C9) small molecule antagonists: luciferase biochemical (cell-free) qHTS assay (AID 1645842; active means well fitted curve in the direction sought with a large enough effect in the repeat runs; an effect the other way counts as inactive or inconclusive; further: nearly all actives have a fitted effect of over 55% in size); settings: P450-Glo CYP2C9 enzyme assay, luciferin luminescence; series mostly up to 57.4 µM
Procedure, shortened: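 Luminescence, after 20 min with luciferin detection reagent, reflected CYP2C9 turnover during a 1 h NADPH-driven reaction at 37C. Enzyme-substrate mix contained 0.4% bovine serum albumin and was preincubated with compound 10 min at room temperature.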
Potency means the concentration at half of the fitted maximal effect.

Cytochrome P450 2C9 (Homo sapiens), sequence (P11712 whole entry, looked up): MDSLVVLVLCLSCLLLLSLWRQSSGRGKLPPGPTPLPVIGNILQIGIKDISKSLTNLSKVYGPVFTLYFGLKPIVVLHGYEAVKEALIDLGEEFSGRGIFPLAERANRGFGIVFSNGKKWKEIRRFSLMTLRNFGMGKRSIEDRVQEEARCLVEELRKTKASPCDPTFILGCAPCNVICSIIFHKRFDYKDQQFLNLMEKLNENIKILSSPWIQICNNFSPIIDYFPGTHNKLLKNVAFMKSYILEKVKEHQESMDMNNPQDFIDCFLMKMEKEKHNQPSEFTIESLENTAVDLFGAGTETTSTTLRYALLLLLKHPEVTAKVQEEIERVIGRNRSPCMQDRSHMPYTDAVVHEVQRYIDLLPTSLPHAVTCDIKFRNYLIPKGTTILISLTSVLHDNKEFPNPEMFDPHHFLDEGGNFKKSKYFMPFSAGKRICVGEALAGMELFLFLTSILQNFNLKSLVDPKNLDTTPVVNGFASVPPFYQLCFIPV

| Structure (SMILES) | Potency |
| --- | --- |
| Cc1nn(Cc2ccccc2Cl)c(C)c1CN(C)CC(O)COc1ccc(Cl)cc1 (centres undefined) | inactive |
| O=C(c1ccc(C(=O)N2CCC(N3CCCC3)CC2)c(Nc2ccccc2)c1)N1CCC(N2CCCC2)CC1 | inactive |
| CCn1c(-c2nonc2N)nc2cncc(CNC3CCNCC3)c21 | inactive |
| CN1CCN(c2cccc(Nc3nc4c(-c5ccc(S(C)(=O)=O)cc5)cccn4n3)c2)CC1 | 12 µM (active) |
| CN(C)CCOc1cc(-c2cn[nH]c2)ccc1NC(=O)C1COc2ccccc2O1 (centres undefined) | 0.674 µM (active) |
| CN(C)c1nc(Cc2ccc(NC(=O)c3ccc(C(F)(F)F)cc3)cc2)nc(N(C)C)c1CC(=O)O | inactive |
| Cc1cn([C@@H]2C[C@@H](O)[C@H](CO)O2)c(=O)[nH]c1=O | inactive |
| COc1ccc(-c2cc3nccn3c(Nc3ncccc3C(N)=O)n2)cc1OC | 5.35 µM (active) |
| CCN1C[C@H](C)n2c(c(O)c3c(=O)n(Cc4ccc(F)c(Cl)c4)nc(C(=O)NC)c32)C1=O | 8.49 µM (active) |
| COc1cc2nccc(Oc3ccc(NC(=O)Nc4cc(C)on4)c(Cl)c3)c2cc1OC | 19 µM (active) |
| CCC(=O)N1CCN(c2ccc(-n3c(=O)ccc4cnc5ccc(-c6cnc7ccccc7c6)cc5c43)cc2C(F)(F)F)CC1 | 10.7 µM (active) |
| N#CC(c1ccc(Cl)cc1)c1c(Cl)cc(-n2ncc(=O)[nH]c2=O)cc1Cl (centres undefined) | 19 µM (active) |
| CCc1cc(-c2n[nH]c(C)c2-c2ccc3c(c2)OCCO3)c(O)cc1O | 0.756 µM (active) |
| Cc1cnc(-c2cc(N3CCN(C(=O)CCS(C)(=O)=O)CC3)ncc2Cl)c(C)c1 | 21.3 µM (active) |
| CC(C)(C)c1nc(-c2cccc(NS(=O)(=O)c3c(F)cccc3F)c2F)c(-c2ccnc(N)n2)s1 | 6.74 µM (active) |
| Cc1ccccc1-n1c(Cn2nc(-c3cccc(O)c3)c3c(N)ncnc32)nc2cccc(C)c2c1=O | 2.13 µM (active) |

test system: not listed separately; experiment: Primary qHTS for inhibitors of nuclear receptor binding SET domain protein 2 (NSD2) in an isogenic RCH-ACV NSD2 p.E1099K mutant (9B) (AID 1645876); settings: RCH-ACV (leukaemia line) NSD2 E1099K (9B) viability, CellTiter-Glo, 72 h; series mostly up to 44.9 µM; further: nearly all actives have a fitted effect of over 70% in size

| Structure (SMILES) | Potency |
| --- | --- |
| Cc1nn(Cc2ccccc2Cl)c(C)c1CN(C)CC(O)COc1ccc(Cl)cc1 (centres undefined) | 18.6 µM (active) |
| CCC(=O)NCC[C@@H]1CCc2ccc3c(c21)CCO3 | inactive |
| COc1c(C)cnc(Cn2cnc3c(Cl)nc(N)nc32)c1C | 0.235 µM (active) |
| CCN(CC)CCCCNc1nc2cc(Cl)c(Cl)cc2nc1-c1ccc(-c2cccs2)s1 | 7.42 µM (active) |
| N[C@@H](CC(=O)N1CCn2c(nnc2C(F)(F)F)C1)Cc1cc(F)c(F)cc1F | inactive |
| O=C(O)c1nc(=O)[nH]c(=O)[nH]1 | inactive |
| O=C(c1ccc(C(=O)N2CCC(N3CCCC3)CC2)c(Nc2ccccc2)c1)N1CCC(N2CCCC2)CC1 | inactive |
| Cc1ccc(C2=Nc3ccc(Cl)cc3OC2)cc1 | inactive |
| CCn1c(-c2nonc2N)nc2cncc(CNC3CCNCC3)c21 | 12.9 µM (active) |
| CN(C)CCN(Cc1ccc(Cl)cc1)c1ccccn1 | inactive |
| NC1(C(=O)N[C@@H](CCO)c2ccc(Cl)cc2)CCN(c2ncnc3[nH]ccc23)CC1 | 0.817 µM (active) |
| CN1CCN(c2cccc(Nc3nc4c(-c5ccc(S(C)(=O)=O)cc5)cccn4n3)c2)CC1 | 2.06 µM (active) and 5.9 µM (active) |
| COC1CCC(C(=O)c2ccc3nc4c(cc3c2)CCCO4)CC1 (centres undefined) | inactive |
| CC[C@H](C=C[C@@H](C)[C@H]1CC[C@H]2[C@@H]3CC=C4C[C@@H](O)CC[C@]4(C)[C@@H]3CC[C@]12C)C(C)C | inactive |
| CN(C)c1nc(Cc2ccc(NC(=O)c3ccc(C(F)(F)F)cc3)cc2)nc(N(C)C)c1CC(=O)O | inactive |
| NCc1c[nH]c(=S)n1[C@H]1CCc2c(F)cc(F)cc2C1 | inactive |
| Cc1cn([C@@H]2C[C@@H](O)[C@H](CO)O2)c(=O)[nH]c1=O | inactive |
| CC1CNc2c(cccc2S(=O)(=O)N[C@@H](CCCN=C(N)N)C(=O)N2CC[C@@H](C)C[C@@H]2C(=O)O)C1 (some centres undefined) | inactive |
| COc1ccc(-c2cc3nccn3c(Nc3ncccc3C(N)=O)n2)cc1OC | 0.649 µM (active) |
| CCN1C[C@H](C)n2c(c(O)c3c(=O)n(Cc4ccc(F)c(Cl)c4)nc(C(=O)NC)c32)C1=O | inactive |
| COc1cc2nccc(Oc3ccc(NC(=O)Nc4cc(C)on4)c(Cl)c3)c2cc1OC | 649 nM (active) and 3.72 µM (active) |
| CCCCOCCOc1nc(-c2ccc(C(=O)O)c(F)c2)sc1C | inactive |
| CS(=O)(=O)c1ccc(C2=C(c3ccccc3)C(=O)OC2)cc1 | inactive |

— PubChem BioAssay (NCATS)
